This is an account of results in the supplement of paper PMC11219838.

Conditions in all cases: 60 µM; 5 days; temperature: 20 °C
For one assay, the system named is Meloidogyne hapla J2. Nature of the assay: proportion of mobile M. hapla J2 relative to DMSO control (fraction of DMSO control); higher = more viable, less nematicidal, active = 0.7 or less. An outline of the steps: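 About 25 M. hapla J2 were added per 96-well well in distilled water, and compound was pinned to 60 µM final (0.6% v/v DMSO). Sealed plates were shaken at 200 rpm for 5 days at 20 °C, then 2 µL 1 M NaOH was added before microscopic mobility scoring. Mobility was divided by the mean of eight DMSO wells on the same plate, and two biological replicates were averaged.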

For assay [1], the system named is Caenorhabditis elegans dauer (daf-2(e1370)). The experiment in a line: proportion of mobile C. elegans dauer larvae relative to DMSO control (fraction of DMSO control); higher = more viable, less nematicidal, active = 0.63 or less; extreme values may be limits of the assay. An outline of the steps: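 Synchronized C. elegans larvae were kept for 48 h at 25 °C on MYOB plates seeded with E. coli OP50 to induce dauer formation, and roughly 20 dauers were transferred into each well of a 96-well plate containing liquid NGM. Compound was pinned in to a final concentration of 60 µM with 0.6% v/v DMSO, and the sealed plates were shaken at 200 rpm for 5 days at 20 °C. The fraction of mobile worms was scored under a dissection microscope against DMSO-only wells and averaged across two biological replicates.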

The next assay has as its system Ditylenchus dipsaci. Nature of the assay: proportion of mobile D. dipsaci (mixed stage) relative to DMSO control (fraction of DMSO control); higher = more viable, less nematicidal, active = 0.86 or less; extreme values may be limits of the assay. Summed up: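 D. dipsaci were grown on pea plants in Gamborg B-5 agar and extracted through a filter funnel into water, and about 20 worms were added per 96-well well in distilled water. Compound was pinned to 60 µM final (0.6% v/v DMSO), and sealed plates were shaken at 200 rpm for 5 days at 20 °C. After 2 µL 1 M NaOH was added, mobile worms were scored microscopically. Mobility was expressed relative to DMSO controls and averaged over two biological replicates.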

Unmarked numbers belong to inactive results.

Take `CCOc1ccc(-c2nc(-c3cccnc3)no2)cc1OCC`: the “proportion of mobile M. hapla J2” value with Meloidogyne hapla J2 was 0.906. In addition, in assay [1], the “proportion of mobile C. elegans dauer larvae” value is 1. The “proportion of mobile D. dipsaci” value in the assay on Ditylenchus dipsaci is 1.
Consider `COc1ccccc1-c1nc(-c2ccccc2)no1`, for which, in the assay with Meloidogyne hapla J2, the “proportion of mobile M. hapla J2” value was 1. In assay [1], the “proportion of mobile C. elegans dauer larvae” value was 1. In the assay on Ditylenchus dipsaci, the “proportion of mobile D. dipsaci” value was 1.
In the case of `Cc1ccc(-c2nc(-c3ccccn3)no2)cc1C`, the “proportion of mobile M. hapla J2” value with Meloidogyne hapla J2 was 1.03. Further, the “proportion of mobile C. elegans dauer larvae” value in assay [1] is 1. Moreover, the “proportion of mobile D. dipsaci” value in the assay on Ditylenchus dipsaci is 1.
On to `Clc1ccc(OCc2nc(-c3ccc(Br)o3)no2)cc1`, for which, in the assay on Meloidogyne hapla J2, the “proportion of mobile M. hapla J2” value is 0.945. Further, the “proportion of mobile C. elegans dauer larvae” value in assay [1] was 1. Further, the “proportion of mobile D. dipsaci” value with Ditylenchus dipsaci is 1.
For `CCOC(=O)c1c(NC(=O)CSc2nnc(-c3ccc(Cl)cc3)o2)sc(C)c1C`, the “proportion of mobile M. hapla J2” value in the assay with Meloidogyne hapla J2 was 1.09. The “proportion of mobile C. elegans dauer larvae” value in assay [1] was 1. In addition, the “proportion of mobile D. dipsaci” value with Ditylenchus dipsaci was 1.
Turning to `COc1cccc(CSc2nnc(-c3ccco3)n2C)c1`, the “proportion of mobile M. hapla J2” value in the assay on Meloidogyne hapla J2 was 0.965. For the same compound, in assay [1], the “proportion of mobile C. elegans dauer larvae” value was 1. Further, the “proportion of mobile D. dipsaci” value with Ditylenchus dipsaci is 1.
Turning to `Cc1ccccc1OCc1nc(-c2ccc(Cl)cc2)no1`, the “proportion of mobile M. hapla J2” value in the assay with Meloidogyne hapla J2 is 1.04. The “proportion of mobile C. elegans dauer larvae” value in assay [1] is 1. Besides, in the assay with Ditylenchus dipsaci, the “proportion of mobile D. dipsaci” value is 1.
As to `COc1nc(-c2ccccc2)ccc1-c1noc(-c2ccccc2C)n1`, the “proportion of mobile M. hapla J2” value with Meloidogyne hapla J2 was 0.909. The “proportion of mobile C. elegans dauer larvae” value in assay [1] is 1. Besides, the “proportion of mobile D. dipsaci” value in the assay with Ditylenchus dipsaci was 1.
Consider `C=C(C)COc1ccc(-c2nc(-c3cccnc3)no2)cc1`, for which the “proportion of mobile M. hapla J2” value in the assay on Meloidogyne hapla J2 was 0.919. Also, the “proportion of mobile C. elegans dauer larvae” value in assay [1] is 1. The “proportion of mobile D. dipsaci” value in the assay on Ditylenchus dipsaci was 1.
`CC(Sc1nnc(-c2ccc(C(C)(C)C)cc2)o1)C(=O)Nc1nccs1` (stereo unspecified): the “proportion of mobile M. hapla J2” value in the assay on Meloidogyne hapla J2 is 0.845. Moreover, the “proportion of mobile C. elegans dauer larvae” value in assay [1] was 1. Besides, in the assay with Ditylenchus dipsaci, the “proportion of mobile D. dipsaci” value was 1.
Turning to `Cc1ccc(-c2nnc(SCC(=O)Nc3cc(C)c(C)cc3Br)o2)cc1`, in the assay with Meloidogyne hapla J2, the “proportion of mobile M. hapla J2” value was 0.792. For the same compound, in assay [1], the “proportion of mobile C. elegans dauer larvae” value is 1. Also, the “proportion of mobile D. dipsaci” value in the assay on Ditylenchus dipsaci was 1.
As for `Cc1ccccc1-c1noc(COc2ccc(Cl)cc2Cl)n1`, the “proportion of mobile M. hapla J2” value with Meloidogyne hapla J2 was 1.02. Also, in assay [1], the “proportion of mobile C. elegans dauer larvae” value is 1. In the assay on Ditylenchus dipsaci, the “proportion of mobile D. dipsaci” value is 1.
In the case of `CC(=O)Nc1ccc(NC(=O)c2ccccc2-c2nc(-c3cccc(C)c3)no2)cc1`, in the assay with Meloidogyne hapla J2, the “proportion of mobile M. hapla J2” value is 1.01. For the same compound, the “proportion of mobile C. elegans dauer larvae” value in assay [1] was 1. Besides, the “proportion of mobile D. dipsaci” value in the assay on Ditylenchus dipsaci is 1.
With `Cc1cccc(OC(C)c2nc(-c3cccnc3)no2)c1` (stereo unspecified), the “proportion of mobile M. hapla J2” value in the assay on Meloidogyne hapla J2 was 0.994. The “proportion of mobile C. elegans dauer larvae” value in assay [1] is 1. Further, in the assay on Ditylenchus dipsaci, the “proportion of mobile D. dipsaci” value was 1.
As to `COc1cccc(-c2noc(CSc3ccccc3)n2)c1`, the “proportion of mobile M. hapla J2” value with Meloidogyne hapla J2 is 1.03. The “proportion of mobile C. elegans dauer larvae” value in assay [1] was 1. Moreover, the “proportion of mobile D. dipsaci” value with Ditylenchus dipsaci is 1.
In the case of `COc1ccc(-c2noc(-c3cccc(Cl)c3)n2)cc1`, in the assay on Meloidogyne hapla J2, the “proportion of mobile M. hapla J2” value was 0.819. The “proportion of mobile C. elegans dauer larvae” value in assay [1] was 1. The “proportion of mobile D. dipsaci” value with Ditylenchus dipsaci is 1.
For `Cc1cc(C)c(OCc2nc(-c3ccncc3)no2)c(C)c1`, the “proportion of mobile M. hapla J2” value with Meloidogyne hapla J2 was 0.938. Moreover, the “proportion of mobile C. elegans dauer larvae” value in assay [1] is 1. In addition, in the assay on Ditylenchus dipsaci, the “proportion of mobile D. dipsaci” value was 1.
On to `c1ccc(CSc2nnc(-c3cccnc3)o2)cc1`, for which the “proportion of mobile M. hapla J2” value in the assay on Meloidogyne hapla J2 was 0.391 (active). Further, in assay [1], the “proportion of mobile C. elegans dauer larvae” value was 1. In the assay on Ditylenchus dipsaci, the “proportion of mobile D. dipsaci” value was 1.
With `Cc1ccccc1-c1noc(-c2ccccc2C(=O)NCc2ccccc2)n1`, the “proportion of mobile M. hapla J2” value with Meloidogyne hapla J2 is 0.874. For the same compound, the “proportion of mobile C. elegans dauer larvae” value in assay [1] is 1. For the same compound, in the assay on Ditylenchus dipsaci, the “proportion of mobile D. dipsaci” value is 1.
Regarding `CCOc1nc(-c2ccccc2)ccc1-c1noc(-c2ccccc2F)n1`, in the assay with Meloidogyne hapla J2, the “proportion of mobile M. hapla J2” value was 0.926. Also, the “proportion of mobile C. elegans dauer larvae” value in assay [1] is 1. Also, the “proportion of mobile D. dipsaci” value in the assay with Ditylenchus dipsaci is 1.
On to `COc1ccc(OCc2nc(-c3cccc(Br)c3)no2)cc1`, for which, in the assay on Meloidogyne hapla J2, the “proportion of mobile M. hapla J2” value was 1. The “proportion of mobile C. elegans dauer larvae” value in assay [1] is 1. For the same compound, the “proportion of mobile D. dipsaci” value with Ditylenchus dipsaci is 1.
Consider `COc1ccccc1-c1nnc(SCC(=O)Nc2ccc(F)cc2)o1`, for which the “proportion of mobile M. hapla J2” value with Meloidogyne hapla J2 was 0.995. Further, the “proportion of mobile C. elegans dauer larvae” value in assay [1] was 1. For the same compound, the “proportion of mobile D. dipsaci” value with Ditylenchus dipsaci is 1.
